Screening results deposited in PubChem by Broad Institute.
These entries were drawn from the full list.
aSyn UTR act = Activators via SNCA 5'UTR binding, MLPCN; 7.1% of 300,000 active; alpha-synuclein 5'UTR reporter, activators screen; activity score, % (tested at 7.5 µM), hits read low; in the data active means activity score below about -60%
Numbers without * were called inactive.

SMILES	aSyn UTR act
CCCc1ccc(-c2cc(NC(=O)CSc3n[nH]c(N)n3)n(-c3ccccc3)n2)cc1	-141*
CCCc1ccc(OCC(=O)Nc2cc(S(=O)(=O)CC)ccc2O)cc1	-171*
CCOc1ccc2nc(SCC(=O)N(C)C)[nH]c2c1	-92*
Cc1cc(NCc2ccccn2)n2ncc(-c3ccccc3)c2n1	-155*
CS(=O)(=O)c1ccccc1-c1nc(-c2ccc(C(F)(F)F)cc2)no1	-62*
O=C(C1CC(c2ccc(F)cc2)=NO1)N1CCCCC1 (stereo not drawn)	-141*
CCOC(=O)c1sc(NC(=O)c2ccc(C)s2)cc1C	-170*
c1ccc(CSc2nnc(Cc3ccccc3)o2)cc1	-71*
c1ccc2c(c1)oc1c(Nc3ccc4c(c3)OCCO4)ncnc12	-142*
COc1ccc(-n2ncc3c(N(C)C4CCCCC4)ncnc32)cc1	94
O=C(NNC(=O)c1ccccc1OCc1ccc(F)cc1)c1ccccc1O	68
C/C(=N\NC(=O)c1cccc(Cl)c1)C1C(=O)c2ccccc2C1=O	-120*
O=C(CCNC(=O)c1ccccc1Cl)Nc1nc2ccccc2s1	-83*
CCN(CC)C(=O)C(C)N(C#N)c1nc(Cl)nc(N(C)C)n1 (stereo not drawn)	-122*
CC(/C=N/NC(=O)c1nnn(-c2nonc2N)c1C(C)C)=C\c1ccco1	-62*
O=[N+]([O-])c1ccc(/C=C/c2ccncc2)cc1	-71*
CN(C)c1ccc(NC(=O)/C=C/c2ccccc2Cl)cc1	-161*
CC(C)(C)c1ccc(-c2noc(CCC(=O)NCc3ccco3)n2)cc1	77
O=C(/C=C/c1ccc(Cl)cc1Cl)N1CCc2ccccc21	-192*
O=C(Nc1ccc2c(c1)OCCO2)C1CC1c1ccccc1 (stereo not drawn)	-123*
COc1cccc(NC(=O)c2cc3ccccc3cc2OC)c1	-151*
COc1ccc(NC(=O)/C(Cl)=C(/Cl)S(=O)Cc2ccccc2)cn1 (stereo not drawn)	121
O=C(/C=C\c1ccco1)NC(=S)Nc1ccccc1O	-74*
CNc1nnc(CSc2nc3ccccc3s2)s1	-88*
CC(=O)Nc1ccc(-c2csc(Nc3cc(C)ccn3)n2)cc1	-101*
SMILES	aSyn UTR act
COc1cccc(/C=N/NC(=O)c2ccoc2C)c1	-125*
CCCCn1cnc2c(oc3ccccc32)c1=O	-121*
Cc1ccccc1NC1=C/C(=N\S(=O)(=O)c2ccc(C(=O)O)cc2)c2ccccc2C1=O	-69*
O=C(Nc1ccccc1)C1=C[C@H](c2ccc(C(F)(F)F)cc2)C[C@H](OCCCCO)O1	-91*
COc1ccc2nc3cc(Cl)ccc3c(Nc3cc(CN4CCCC4)c(O)c(CN4CCCC4)c3)c2n1	104
N/C(Cc1cccs1)=N\OC(=O)COc1ccc(Br)cc1Cl	-163*
COc1ccc(C(=O)COc2ccccc2C#N)cc1	-127*
C/C(CC(=O)Nc1ccccn1)=N\NC(=O)c1ccccc1O	71
COc1ccccc1OCC(=O)Nc1nc(C)c(C)s1	-83*
CC(C)COc1ccc(C(=O)Nc2ccc(SC(F)F)cc2)cc1	-90*
Cc1sc(NC(=O)Nc2ccccc2)c(C(N)=O)c1C	-161*
O=C(NCCc1ccccc1)c1cccc(Br)c1	-131*
O=C(CCCN1C(=O)/C(=C/c2ccccc2Cl)SC1=S)NNC(=O)c1ccccc1Cl	100
Cc1ccc(C(=O)Nc2nnc(-c3ccncc3)o2)cc1	-82*
CN(c1ccc(OCC(=O)Nc2nc(-c3ccccc3)cs2)cc1)S(=O)(=O)c1ccc(F)cc1	-88*
O=C(Nc1cc([N+](=O)[O-])ccc1O)c1cccc([N+](=O)[O-])c1	-96*
Clc1ccccc1Cn1nnc(-c2cccs2)n1	-100*
Cc1ccc(-c2csc(NC(=O)c3ccc([N+](=O)[O-])o3)n2)cc1	-234*
Cc1ccc(OCCCn2c(CO)nc3ccccc32)cc1	-62*
CCc1cc(C(=O)NNC(=S)Nc2ccccc2C)cs1	-147*
COc1ccccc1-c1nnc2sc(-c3cc4ccccc4o3)nn12	76
Cc1cc(C(=O)OCC(=O)N2CCc3ccccc32)c(C)o1	-163*
Cc1ccc2nc(-c3ccc(N)cc3)sc2c1	90
Cc1nc2c(-c3ccc(Cl)cc3)cnn2c2c1CCC2	-123*
O=C(CNC(=O)c1ccccc1F)N/N=C/c1ccc2c(c1)OCO2	-98*
SMILES	aSyn UTR act
O=C(Nc1cccc(Cn2cccn2)c1)c1cc2c(s1)CCCC2	-139*
CCOC(=O)C1CCCN(C(=O)c2cc(COc3ccc(C)nc3)on2)C1 (stereo not drawn)	-86*
COC(=O)c1ccccc1NC(=O)c1ccc2c(c1)OCCCO2	-85*
O=C(Nc1ccc2nn(-c3ccccc3)nc2c1)c1ccc2c(c1)OCCO2	-82*
Oc1ccccc1/C=N/N1CCN(c2ccccn2)CC1	-115*
CCOC(=O)C1CCCCN1C(=O)CCc1c(C)nc2ncnn2c1C (stereo not drawn)	61
O=C(Nc1ccccc1O)c1ccc(NS(=O)(=O)c2cccc3cccnc23)cc1	-605*
CN(C)c1ccc(C(=S)NCc2ccco2)cc1	-69*
COC(=O)c1nn(-c2ccc3c(c2)OCO3)cc1O	-86*
O=C(N/N=C/c1c[nH]c2ccccc12)c1cc(-c2ccccc2)n[nH]1	-72*
NC(=O)C1=C[C@H](c2ccccc2)C[C@H](OCc2ccc(CO)cc2)O1	-67*
COc1ccccc1-c1nc(-c2ccc(Br)cc2)no1	-305*
CC(CC(=O)Nc1ccc2c(c1)OCCO2)c1ccccc1 (stereo not drawn)	-161*
COc1cc(OC)c(C(=O)Nc2cccc(C(C)=O)c2)cc1OC	-78*
CCCC1CCc2c(sc(NC(=O)c3cccs3)c2C(N)=O)C1 (stereo not drawn)	-99*
CC(C)(C)Nc1nc(-c2ccc3c(c2)CCN3C(=O)C2CC2)cs1	-80*
CCCN1CCC(=NNc2ccc(C(=O)O)cc2)CC1	-113*
N/C(=N\OC(=O)c1ccccc1Cl)c1ccccn1	84
N#Cc1c(NC(=O)c2cnn3cccnc23)sc2c1CCCC2	-99*
Nc1cc(Cl)nc(N/N=C/c2c(O)ccc3ccccc23)n1	-162*
COc1ccc(-c2cc(C(=O)N3CCOCC3)no2)cc1	73
Cc1cc(C(=O)Nc2sc3c(c2C#N)CCC3)no1	-107*
CCCOc1ccc(C(=O)NNC(=S)NC(=O)CC)cc1	85
c1ccc2c(c1)CCN(c1nc3cc4c(cc3s1)OCO4)C2	-122*
COc1cccc(-c2cc(C(=O)N3C(C)CCCC3C)no2)c1 (stereo not drawn)	-147*
SMILES	aSyn UTR act
COc1ccccc1-n1cnc2cc(NC(=O)c3ccco3)ccc21	-87*
COc1cc(NC(=O)/C=C/c2ccccc2[N+](=O)[O-])cc(OC)c1	-114*
Cc1cc(N2CCOCC2)nc2ccc(NC(=S)NC(C)C)cc12	-93*
COc1cccc(NC(=S)Nc2cccc3ccccc23)c1	-70*
CN1CCN(c2ccc(NC(=O)N3CCc4ccccc43)cc2)CC1	70
O=C1OC(c2ccc(Cl)cc2)/C(=C(/O)c2ccccc2)C1=O (stereo not drawn)	-67*
Cc1ccc(NC(=O)c2ocnc2C)cc1Cl	-240*
COc1cccc(C=O)c1OCCCOc1cccc2cccnc12	-129*
Cc1cc(/C=C2/C(=O)N(C)C(=S)N2C)ccc1N1CCCC1	-212*
